Laboratory results from PubChem BioAssay (NCATS).
Results filed as inconclusive are left out. A call without a number means that no potency is given here. Activity calls are given as the source filed them. Calls follow the shape of the dose curve; as a rule, active = well fitted inhibition curve with a large enough effect; inconclusive = small, poorly fitted or top-dose-only effect; inactive = flat fitted curve, though single readings scatter.

target: Phospholipid hydroperoxide glutathione peroxidase GPX4 (Homo sapiens) (UniProt P36969); assay: Primary qHTS Assay for Inhibitors of Recombinant Selenoprotein Glutathione Peroxidase 4 (GPX4) (AID 1845192); details: recombinant GPX4, GR-coupled NADPH fluorescence, 15 min; series mostly up to 50 µM; also: nearly all actives have a fitted effect of over 65% in size
In short: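 qHTS, GR-coupled: GPX4 200 nM + cpd 30 min RT → GSH 1 mM, NADPH 0.5 mM, GR 100 nM → CHP 0.5 mM start; fluor 340/450 at t0 and t15 min; no-enzyme wells as control.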
Potency is read from the fitted curve at half-maximal effect.

Chain of Phospholipid hydroperoxide glutathione peroxidase GPX4 (Homo sapiens) (P36969 whole entry, looked up): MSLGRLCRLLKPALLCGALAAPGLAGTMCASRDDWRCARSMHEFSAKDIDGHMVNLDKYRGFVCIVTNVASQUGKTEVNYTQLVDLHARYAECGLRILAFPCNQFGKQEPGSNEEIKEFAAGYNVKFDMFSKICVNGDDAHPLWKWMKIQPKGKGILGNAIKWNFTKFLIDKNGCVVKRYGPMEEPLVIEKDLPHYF

| Compound | Potency | outcome |
| --- | --- | --- |
| C[C@]12CCC(=O)C[C@@H]1CC[C@@H]1[C@@H]2CC[C@]2(C)C=CC[C@@H]12 | inactive | – |
| CC[C@H](CC[C@@H](C)[C@H]1CC[C@H]2[C@@H]3CC=C4C[C@@H](O)CC[C@]4(C)[C@H]3CC[C@]12C)C(C)C | inactive | – |
| O=C(O)/C=C/c1ccccc1 | inactive | – |
| FC(F)(F)C(F)(F)C(F)(F)C(F)(F)C(F)(F)F | inactive | – |
| O=S(=O)(O)CC(S)CS (stereo unspecified) | 7.08 µM (active) | – |
| CCN(CC)CCOc1ccc2nc(N(C)C)sc2c1 | inactive | – |
| CC1=C(/C=C/C(C)=C/C=C/C(C)=C/C=C/C=C(C)/C=C/C=C(C)/C=C/C2=C(C)C[C@@H](O)CC2(C)C)C(C)(C)C[C@H](O)C1 | inactive | – |
| CN1C(=O)OC(C)(C)C1=O | inactive | – |
| OC[C@H]1O[C@@](CO)(O[C@H]2O[C@H](CO)[C@@H](O)[C@H](O)[C@H]2O)[C@@H](O)[C@@H]1O | inactive | – |
| CCCCCCCCCCCCCCCCCCCCCC(=O)Nc1ccn([C@@H]2O[C@H](CO)[C@@H](O)[C@@H]2O)c(=O)n1 | inactive | – |
| COC1=C(OC)C(=O)C(C/C=C(\C)CC/C=C(\C)CC/C=C(\C)CC/C=C(\C)CC/C=C(\C)CC/C=C(\C)CC/C=C(\C)CC/C=C(\C)CC/C=C(\C)CCC=C(C)C)=C(C)C1=O | inactive | – |
| CCCCCCCCCCCC(=O)OCC(O)CO (stereo unspecified) | inactive | – |
| CCCCC/C=C\C/C=C\C/C=C\CCCCC(=O)O | 8.91 µM (active) | – |
| O=C1CCC(=O)N1CO | inactive | – |
| C=C1CC[C@H](O)C/C1=C\C=C1/CCC[C@]2(C)[C@@H]([C@H](C)CCCC(C)C)CC[C@@H]12 | inactive | – |
| COc1ccc2c(=O)c(C)c(-c3ccccc3)oc2c1CN(C)C | inactive | – |
| CCN1C(=O)NC(c2ccccc2)C1=O (stereo unspecified) | inactive | – |
| NC[C@@H]1O[C@H](O[C@H]2[C@@H](O)[C@H](O[C@@H]3[C@@H](O)[C@H](N)C[C@H](N)[C@H]3O[C@H]3O[C@H](CO)[C@@H](O)[C@H](O)[C@H]3N)O[C@@H]2CO)[C@H](N)[C@@H](O)[C@@H]1O | – | inactive [at 0.409 µM] |
| CN[C@@H]1[C@@H](O)[C@@H](O[C@@H]2[C@@H](O)[C@H](O[C@H]3O[C@H](CN)[C@@H](O)[C@H](O)[C@H]3O)[C@@H](N)C[C@H]2NC(=O)C(O)CN)OC[C@]1(C)O (stereo partly specified) | inactive | – |
| CC(=O)Nc1c(I)c(C(=O)N[C@H]2C(O)O[C@H](CO)[C@@H](O)[C@@H]2O)c(I)c(N(C)C(C)=O)c1I (stereo partly specified) | inactive | – |
| CS(=O)(=O)c1ccc([C@@H](O)[C@@H](COC(=O)CN)NC(=O)C(Cl)Cl)cc1 | inactive | – |
